Data published in PubChem BioAssay AID1835 (Johns Hopkins Ion Channel Center, 2009).
Hit rate of the full screen: of about 2,400 compounds, about 750 (31%) were called active.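 How the source made its calls: active means median signal gain over dofetilide-blocked control wells reaching their mean plus 3 SD, so readout 1 at least 0; inactive means the rest.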 The list shows a part of the results.

biological target: Voltage-gated inwardly rectifying potassium channel KCNH2 (Homo sapiens) (UniProt Q12809); experiment: modulators restoring hERG flux under dofetilide – cell-based, thallium flux, duplicate retest, dofetilide IC70, confirmation (AID 1835); details: hERG cell line, FluxOR thallium flux, dofetilide-blocked; at 10 µM; stronger effect = higher value
Sequence (Q12809 whole entry, looked up): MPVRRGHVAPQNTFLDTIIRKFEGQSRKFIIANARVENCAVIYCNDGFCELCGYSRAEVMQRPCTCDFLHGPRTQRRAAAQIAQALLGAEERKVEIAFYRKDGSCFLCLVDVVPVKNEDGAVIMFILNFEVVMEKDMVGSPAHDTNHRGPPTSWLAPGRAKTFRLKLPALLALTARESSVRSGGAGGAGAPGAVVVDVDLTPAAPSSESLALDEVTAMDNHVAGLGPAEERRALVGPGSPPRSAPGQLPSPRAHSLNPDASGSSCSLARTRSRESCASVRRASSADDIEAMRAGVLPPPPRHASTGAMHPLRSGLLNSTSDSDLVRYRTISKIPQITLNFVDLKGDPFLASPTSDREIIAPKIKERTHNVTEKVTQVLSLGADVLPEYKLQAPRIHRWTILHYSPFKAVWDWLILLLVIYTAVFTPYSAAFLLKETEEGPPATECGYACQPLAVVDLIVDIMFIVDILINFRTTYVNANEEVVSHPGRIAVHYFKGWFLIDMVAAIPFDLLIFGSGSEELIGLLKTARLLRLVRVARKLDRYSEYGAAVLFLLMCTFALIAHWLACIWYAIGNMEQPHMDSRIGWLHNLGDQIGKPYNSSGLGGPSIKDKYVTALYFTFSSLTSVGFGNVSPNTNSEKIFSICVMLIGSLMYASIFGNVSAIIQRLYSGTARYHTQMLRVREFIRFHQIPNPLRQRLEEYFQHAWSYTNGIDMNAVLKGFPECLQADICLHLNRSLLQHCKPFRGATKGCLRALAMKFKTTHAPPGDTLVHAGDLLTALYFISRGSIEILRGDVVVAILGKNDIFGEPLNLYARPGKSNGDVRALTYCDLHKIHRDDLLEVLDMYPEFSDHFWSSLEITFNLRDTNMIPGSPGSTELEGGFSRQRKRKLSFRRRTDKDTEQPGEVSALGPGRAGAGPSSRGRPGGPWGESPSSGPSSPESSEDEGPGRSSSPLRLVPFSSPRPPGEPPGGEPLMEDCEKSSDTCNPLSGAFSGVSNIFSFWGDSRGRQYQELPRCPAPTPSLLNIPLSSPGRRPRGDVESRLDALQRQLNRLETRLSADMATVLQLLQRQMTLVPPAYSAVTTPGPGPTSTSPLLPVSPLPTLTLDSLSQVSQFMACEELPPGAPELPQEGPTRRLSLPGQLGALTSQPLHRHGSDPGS

Row | Compound | activity increase over dofetilide control, less the hit threshold
1 | COc1cc(OC)cc(C(=O)NC(=S)Nc2ccc(NC(=O)c3ccco3)cc2)c1 | -15% (inactive)
2 | CC1CCCCC1NC(=S)NC(=O)c1cccs1 (centres undefined) | 44% (active)
3 | O=c1c2cc(Cl)ccc2nc(-c2ccc([N+](=O)[O-])cc2)n1O | 16% (active)
4 | CC(=O)Nc1nc2c(F)cccc2s1 | -15% (inactive)
5 | O=[N+]([O-])c1ccc(Nc2ccc(Cl)cc2)nc1 | -17% (inactive)
6 | O=C(Nc1nc(=O)c2ccccc2s1)c1ccc(Cl)cc1 | 46% (active)
7 | CC1=C(C)CS(=O)N(c2ccc(S(N)(=O)=O)cc2)C1 (centres undefined) | -3% (inactive)
8 | Cc1cc(C)nc(NS(=O)(=O)c2ccc(NC(=O)Cc3ccccc3)cc2)n1 | -5% (inactive)
9 | CC1CCN(c2ccc3c(c2)S(=O)(=O)c2ccccc2C3=O)CC1 | -27% (inactive)
10 | CCN1C(=O)/C(=C/c2ccc(C)s2)NC1=S | 14% (active)
11 | CCCOc1ccc(C(=O)NNC(=S)NC(=O)c2cccs2)cc1 | -44% (inactive)
12 | COc1cc(C2C(C#N)=C(N)Oc3c2ccc2ccccc32)ccc1OCC(=O)Nc1ccc(C)cc1 (centres undefined) | -19% (inactive)
13 | CCN(CC)S(=O)(=O)c1ccc2[nH]c(=O)cc(C(=O)Nc3cccc(C(C)=O)c3)c2c1 | -4% (inactive)
14 | Cc1cc(=O)oc2cc(OCC(=O)OCC(=O)NC(C)C)ccc12 | -22% (inactive)
15 | O=C(O)C[C@H]1c2cc(F)ccc2S(=O)(=O)N1C1CCCCC1 | -15% (inactive)
16 | O=c1oc2ccccc2c(NC2CCCCC2)c1NS(=O)(=O)c1ccc(Cl)cc1 | -6% (inactive)
17 | Cc1c(C(=O)NC(=S)NCc2cccnc2)oc2ccccc12 | -7% (inactive)
18 | O=C(COc1ccc(Br)cc1Br)NC(=S)N1CCCc2ccccc21 | 6% (active)
19 | O=C(CCc1ccccc1Cl)Nc1ccc(S(=O)(=O)N2CCOCC2)cc1 | -6% (inactive)
20 | Cc1nn(C)c(C(=O)NC(=S)Nc2ccc([N+](=O)[O-])cc2)c1Cl | 18% (active)
21 | O=c1c2ccccc2[nH]c(=S)n1CCc1ccccc1 | 20% (active)
22 | CCc1nnc(NC(=O)c2cccc(C(=O)Nc3nnc(CC)s3)n2)s1 | -10% (inactive)
23 | COC(=O)c1ccc(NC(=S)NC(=O)c2c(-c3ccccc3)noc2C)cc1 | -15% (inactive)
24 | CSc1nsc(SCC(=O)Nc2ccccc2C(=O)O)n1 | 2% (active)
25 | CCOc1ccc(NC(=O)CS(=O)CC(=O)NC2CCCc3ccccc32)cc1 (centres undefined) | -7% (inactive)
26 | O=C1C2CC=CCC2C(=O)N1c1ccc(Cc2ccncc2)cc1 (centres undefined) | 3% (active)
27 | O=C(NCc1ccc(Cl)cc1)C1CCN(S(=O)(=O)c2cccc3nonc23)CC1 | -5% (inactive)

Row | Compound | activity increase over dofetilide control, less the hit threshold
28 | COc1ccc2nc(/N=C/c3c(C)[nH]n(-c4ccc(C)cc4C)c3=O)sc2c1 | 88% (active)
29 | CC1CCCC(NC(=S)NC(=O)c2cncc(Br)c2)C1C (centres undefined) | -10% (inactive)
30 | CCOC(=O)C(=CNc1cccc(C)n1)C(=O)OCC | 5% (active)
31 | CC(C)(C)NC(=O)C(=O)NNC(=O)c1cccc(Br)c1 | 35% (active)
32 | Cc1c(OC(C(=O)O)c2ccccc2)ccc2c(-c3ccccc3)cc(=O)oc12 (centres undefined) | -3% (inactive)
33 | CN(CC(=O)Nc1ccc(OC(F)(F)F)cc1)S(=O)(=O)c1cnc[nH]1 | -9% (inactive)
34 | CCC1=NN(C(=O)c2ccc(Cl)cc2)C(O)(c2ccc(C)cc2)C1 (centres undefined) | -14% (inactive)
35 | O=C(c1ccccc1)N1CCc2ccccc21 | -6% (inactive)
36 | CCc1nnc(NS(=O)(=O)c2ccc(NC(=S)NC(=O)/C=C/c3ccc(OC)cc3)cc2)s1 | -4% (inactive)
37 | COC(=O)c1ccc(-n2c(C)nc(=O)c(-c3ccccc3)c2C)cc1 | -13% (inactive)
38 | COc1ccc(CCNC(=O)CC(NS(=O)(=O)c2ccc(NC(C)=O)cc2)C(C)C)cc1OC (centres undefined) | -8% (inactive)
39 | Cc1ccc(C)c(NC(=S)NC(=O)c2cncc(Br)c2)c1 | 6% (active)
40 | CN(C)CCNc1ncnc2c1sc1nc(N3CCCC3)c3c(c12)CC(C)(C)OC3 | -10% (inactive)
41 | Cc1cc(NC(=O)CCCn2cnc([N+](=O)[O-])n2)no1 | -9% (inactive)
42 | Cc1cccc(NC(=S)c2nc3ccccc3s2)c1 | -12% (inactive)
43 | C=CCn1c(SCC(=O)NCC2CCCO2)nnc1-c1ccccc1 (centres undefined) | -1% (inactive)
44 | Cc1ccc(NC(=O)CN2C(=O)S/C(=C\c3cccn3-c3cccc(C(=O)O)c3)C2=O)c(C)c1 | -4% (inactive)
45 | CC(=O)CSc1ncnc2sc3c(c12)CCC(C)C3 (centres undefined) | 72% (active)
46 | Cn1cc(/C=N/n2cnc3scc(-c4ccc(Cl)cc4)c3c2=O)c2ccccc21 | -10% (inactive)
47 | Cc1ccc2c(CN3CCOCC3)cc(=O)oc2c1 | -14% (inactive)
48 | Cc1ccc2nc(-c3ccccn3)cc(C(=O)NC3CCN(C)CC3)c2c1 | -19% (inactive)
49 | Oc1c(Br)cc(Cl)cc1C=Nc1ccccc1Br | 9% (active)
50 | O=c1cc(-c2ccccc2)cc(-c2ccccc2)n1O | 22% (active)
51 | CC[C@@H](C(=O)[C@@H](C)[C@@H](O)[C@H](C)CCc1ccc(C)c(O)c1C(=O)O)[C@H]1O[C@](CC)([C@H]2CC[C@](O)(CC)[C@H](C)O2)C[C@@H]1C | 93% (active)
52 | CN(Cc1ccccc1)C(=O)CCc1ccccc1 | 12% (active)
53 | O=C(CN1C(=O)c2ccccc2S1(=O)=O)NCCSCc1ccccc1Cl | -16% (inactive)
54 | CCn1ccnc1CN1CCCC(CO)(Cc2cccc(OC)c2)C1 (centres undefined) | -11% (inactive)
